# Laboratory results: PubChem BioAssay (EPA / NIEHS)
# The source made the active and inactive calls. Rule for the calls: active = hit-call score of the fitted dose curve at least 0.9, where 1 is the maximum; inactive = score below 0.9.
# How the values were obtained:
# Settings in all cases: mRNA level, 48 h; actives raise or lower the signal
# [1] = read-out: Cytochrome P450 (CYP1A1), CYP1A1 (gene 1543); experiment: LTEA_HepaRG_CYP1A1: Life Technologies and Expression Analysis (LTEA) Assay for Cytochrome P450 (CYP1A1) using HepaRG (AID 2283454)
# How it was run: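 HepaRG, 48 h post-plating switched to serum-free induction medium; 8-pt conc-response (top 100 uM, half-log, 0.5% DMSO), duplicates, 48 h. Lysis in RLT, TaqMan qRT-PCR for CYP1A1; gain or loss vs DMSO.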
# [2] = read-out: CFLAR gene, CFLAR (gene 8837); experiment: LTEA_HepaRG_CFLAR: Life Technologies and Expression Analysis (LTEA) Assay for CFLAR gene using HepaRG (AID 2283455)
# How it was run: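 Differentiated HepaRG cells in serum-free induction medium were exposed 48 h in duplicate to eight half-log concentrations up to 100 uM in 0.5% DMSO; mRNA measured by TaqMan qRT-PCR, normalized to ACTB, GAPDH, POLR2A; bidirectional fitting versus DMSO.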
# [3] = read-out: Forkhead box O1 (FOXO1), FOXO1 (gene 2308); experiment: LTEA_HepaRG_FOXO1: Life Technologies and Expression Analysis (LTEA) Assay for Forkhead box O1 (FOXO1) using HepaRG (AID 2283456)
# How it was run: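 Differentiated HepaRG cells, in serum-free induction medium with 0.5% DMSO, exposed 48 h in duplicate to 8-point half-log series from 100 uM. FOXO1 mRNA measured by TaqMan qRT-PCR, normalized to ACTB, GAPDH, POLR2A; bidirectional fit versus DMSO.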
# [4] = read-out: growth arrest and DNA damage 45 (GADD45A), GADD45A (gene 1647); experiment: LTEA_HepaRG_GADD45A: Life Technologies and Expression Analysis (LTEA) Assay for growth arrest and DNA damage 45 (GADD45A) using HepaRG (AID 2283458)
# How it was run: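 Differentiated HepaRG cells were exposed in duplicate for 48 h in serum-free induction medium to 8-point half-log concentrations up to 100 uM in 0.5% DMSO. GADD45A mRNA was measured by TaqMan qRT-PCR, normalized to ACTB, GAPDH and POLR2A, with bidirectional fitting versus DMSO.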
# [5] = read-out: Forkhead box O3 (FOXO3), FOXO3 (gene 2309); experiment: LTEA_HepaRG_FOXO3: Life Technologies and Expression Analysis (LTEA) Assay for Forkhead box O3 (FOXO3) using HepaRG (AID 2283459)
# How it was run: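 Differentiated human HepaRG cells, 48 h post-plating, exposed in duplicate for 48 h in serum-free induction medium; 8-point half-log series from 100 uM in 0.5% DMSO. FOXO3 mRNA by TaqMan qRT-PCR, normalized to ACTB/GAPDH/POLR2A; bidirectional fit versus DMSO.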
# [6] = read-out: ABC Transporter (ABCB1), ABCB1 (gene 5243); experiment: LTEA_HepaRG_ABCB1: Life Technologies and Expression Analysis (LTEA) Assay for ABC Transporter (ABCB1) using HepaRG (AID 2283460)
# How it was run: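 HepaRG cells exposed in duplicate for 48 h in serum-free induction medium to eight half-log concentrations up to 100 uM in 0.5% DMSO. ABCB1 mRNA quantified by qRT-PCR, normalised to ACTB, GAPDH and POLR2A; fitted bidirectionally versus DMSO.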
# [7] = read-out: growth arrest and DNA damage 45 (GADD45B), GADD45B (gene 4616); experiment: LTEA_HepaRG_GADD45B: Life Technologies and Expression Analysis (LTEA) Assay for growth arrest and DNA damage 45 (GADD45B) using HepaRG (AID 2283461)
# How it was run: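 HepaRG, ~100,000 cells/well, 48 h plating; serum-free induction medium; cpd 100 uM top, half-log x8, 0.5% DMSO, duplicate, 48 h; lysis in RLT, RNA isolation, qRT-PCR; norm ACTB/GAPDH/POLR2A; bidirectional fit vs DMSO.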
# [8] = read-out: ABC Transporter (ABCC3), ABCC3 (gene 8714); experiment: LTEA_HepaRG_ABCC3: Life Technologies and Expression Analysis (LTEA) Assay for ABC Transporter (ABCC3) using HepaRG (AID 2283462)
# How it was run: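 Human HepaRG, 48 h dosing, 8-pt half-log series from 100 uM, 0.5% DMSO vehicle, duplicates. ABCC3 mRNA by TaqMan qRT-PCR, housekeeping-normalized; bidirectional curve fit vs DMSO.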
# [9] = read-out: ABC Transporter (ABCB11), ABCB11 (gene 8647); experiment: LTEA_HepaRG_ABCB11: Life Technologies and Expression Analysis (LTEA) Assay for ABC Transporter (ABCB11) using HepaRG (AID 2283463)
# How it was run: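 Differentiated human HepaRG cells in serum-free induction medium, dosed in duplicate for 48 h. Eight-point half-log series from 100 uM in 0.5% DMSO; ABCB11 mRNA by qRT-PCR, normalized to ACTB, GAPDH, POLR2A, fitted bidirectionally versus DMSO.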
# [10] = read-out: ABC Transporter (ABCC2), ABCC2 (gene 1244); experiment: LTEA_HepaRG_ABCC2: Life Technologies and Expression Analysis (LTEA) Assay for ABC Transporter (ABCC2) using HepaRG (AID 2283464)
# How it was run: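 HepaRG, 48 h post-plating; serum-free induction medium; cpd 8-pt, 100 uM top, half-log, 0.5% DMSO, duplicate, 48 h. Readout: ABCC2 mRNA by qRT-PCR, norm. ACTB/GAPDH/POLR2A. Bidirectional fit vs DMSO baseline.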
# [11] = read-out: Broad substrate specificity ATP-binding cassette transporter ABCG2 (Homo sapiens) (UniProt Q9UNQ0); experiment: LTEA_HepaRG_ABCG2: Life Technologies and Expression Analysis (LTEA) Assay for ABC Transporter (ABCG2) using HepaRG (AID 2283465)
# How it was run: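 Differentiated HepaRG cells were exposed for 48 h in serum-free induction medium to 8 half-log concentrations, top 100 uM, in 0.5% DMSO. ABCG2 mRNA was measured by qRT-PCR, normalized to ACTB, GAPDH and POLR2A, with bidirectional fitting versus DMSO.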
# [12] = read-out: ATP-citrate lyase (ACLY), ACLY (gene 47); experiment: LTEA_HepaRG_ACLY: Life Technologies and Expression Analysis (LTEA) Assay for ATP-citrate lyase (ACLY) using HepaRG (AID 2283466)
# How it was run: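 Differentiated HepaRG cells exposed 48 h in serum-free induction medium to eight half-log concentrations up to 100 uM in 0.5% DMSO, duplicates. Transcript measured by Fluidigm TaqMan qRT-PCR, normalized to ACTB, GAPDH, POLR2A; bidirectional fit versus DMSO.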
# [13] = read-out: Peroxisomal acyl-coenzyme A oxidase 1 (ACOX1) gene, ACOX1 (gene 51); experiment: LTEA_HepaRG_ACOX1: Life Technologies and Expression Analysis (LTEA) Assay for Peroxisomal acyl-coenzyme A oxidase 1 (ACOX1) gene using HepaRG (AID 2283467)
# How it was run: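 HepaRG cells, plated 48 h then switched to serum-free induction medium, were exposed in duplicate for 48 h to 8-point half-log concentrations up to 100 uM in 0.5% DMSO. ACOX1 mRNA was measured by qRT-PCR, normalized to ACTB/GAPDH/POLR2A, and fitted bidirectionally versus DMSO.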
# [14] = read-out: Alkaline Phosphatase, Placental (ALPP) gene, ALPP (gene 250); experiment: LTEA_HepaRG_ALPP: Life Technologies and Expression Analysis (LTEA) Assay for Alkaline Phosphatase, Placental (ALPP) gene using HepaRG (AID 2283468)
# How it was run: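 HepaRG, 48 h plating then 48 h dosing, serum-free induction medium, 0.5% DMSO. 8 conc, half-log, max 100 uM, duplicates. Endpoint: ALPP transcript by qRT-PCR, housekeeping-normalized; gain or loss fitted vs DMSO.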
# [15] = read-out: Bcl-2 (BAD) gene, BAD (gene 572); experiment: LTEA_HepaRG_BAD: Life Technologies and Expression Analysis (LTEA) Assay for Bcl-2 (BAD) gene using HepaRG (AID 2283469)
# How it was run: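 Differentiated HepaRG cells were exposed in duplicate in 0.5% DMSO for 48 h to eight-point half-log concentrations up to 100 uM. BAD mRNA was measured by Fluidigm TaqMan qRT-PCR, normalized to ACTB, GAPDH and POLR2A, and fitted bidirectionally against DMSO.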
# [16] = read-out: Bcl-2 (BAX) gene, BAX (gene 581); experiment: LTEA_HepaRG_BAX: Life Technologies and Expression Analysis (LTEA) Assay for Bcl-2 (BAX) gene using HepaRG (AID 2283470)
# How it was run: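 Differentiated human HepaRG cells, plated 48 h then switched to serum-free induction medium, were exposed 48 h to 8 half-log concentrations up to 100 uM in 0.5% DMSO; BAX mRNA measured by qRT-PCR, normalized to ACTB, GAPDH, POLR2A.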
# [17] = read-out: adenosine kinase (ADK) gene, ADK (gene 132); experiment: LTEA_HepaRG_ADK: Life Technologies and Expression Analysis (LTEA) Assay for adenosine kinase (ADK) gene using HepaRG (AID 2283471)
# How it was run: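 ADK expression quantified by qRT-PCR, normalised to three housekeeping genes, after 48 h exposure of HepaRG cells to eight concentrations (top 100 uM, half-log steps, duplicate, 0.5% DMSO). Up- or down-regulation fitted relative to vehicle.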
# [18] = read-out: Alpha-fetoprotein (AFP) gene, AFP (gene 174); experiment: LTEA_HepaRG_AFP: Life Technologies and Expression Analysis (LTEA) Assay for Alpha-fetoprotein (AFP) gene using HepaRG (AID 2283472)
# How it was run: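 Human HepaRG cells plated 48 h, then switched to serum-free induction medium and exposed in duplicate for 48 h to 8-point half-log series from 100 uM in 0.5% DMSO. AFP mRNA by qRT-PCR, normalized to ACTB, GAPDH, POLR2A; bidirectional fit versus DMSO.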
# BCL2L11 (gene 10018) = experiment: LTEA_HepaRG_BCL2L11: Life Technologies and Expression Analysis (LTEA) Assay for Bcl-2 (BCL2L11) gene using HepaRG (AID 2283473)
# How it was run: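 Read-out is BCL2L11 transcript level by qRT-PCR, normalized to three housekeeping genes and fitted bidirectionally against 0.5% DMSO vehicle. HepaRG cells received chemicals for 48 h in serum-free induction medium, 100 uM down in half-log dilutions.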
# Broad substrate specificity ATP-binding cassette transporter ABCG2 (Homo sapiens), sequence (Q9UNQ0 whole entry, looked up): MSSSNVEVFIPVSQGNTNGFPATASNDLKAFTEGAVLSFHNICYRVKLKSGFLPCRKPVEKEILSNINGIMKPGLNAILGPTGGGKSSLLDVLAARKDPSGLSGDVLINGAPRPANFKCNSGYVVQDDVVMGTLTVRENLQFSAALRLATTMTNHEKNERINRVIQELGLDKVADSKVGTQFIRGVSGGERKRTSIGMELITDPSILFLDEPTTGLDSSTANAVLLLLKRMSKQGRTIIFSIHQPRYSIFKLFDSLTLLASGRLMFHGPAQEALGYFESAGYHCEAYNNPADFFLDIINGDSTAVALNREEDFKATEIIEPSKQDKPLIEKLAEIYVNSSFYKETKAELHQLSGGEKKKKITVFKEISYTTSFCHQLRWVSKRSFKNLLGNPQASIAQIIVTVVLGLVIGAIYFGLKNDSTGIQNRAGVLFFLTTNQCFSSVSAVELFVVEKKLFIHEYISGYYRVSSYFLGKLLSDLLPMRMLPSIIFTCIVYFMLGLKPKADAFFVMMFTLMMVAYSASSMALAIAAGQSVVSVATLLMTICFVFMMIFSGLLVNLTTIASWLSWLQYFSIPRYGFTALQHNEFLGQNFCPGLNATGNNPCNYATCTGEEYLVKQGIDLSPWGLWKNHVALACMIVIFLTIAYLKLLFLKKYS
compound,measurement,setting,value
c1cc[n+]2c(c1)-c1cccc[n+]1CC2,AC50,[1],22.4 µM (active)
same,outcome,[2],inactive
same,outcome,[3],inactive
same,outcome,[4],inactive
same,outcome,[5],inactive
same,outcome,[6],inactive
same,outcome,[7],inactive
same,outcome,[8],inactive
same,outcome,[9],inactive
same,outcome,[10],inactive
same,outcome,[11],inactive
same,outcome,[12],inactive
same,outcome,[13],inactive
same,outcome,[14],inactive
same,outcome,[15],inactive
same,outcome,[16],inactive
same,outcome,[17],inactive
same,outcome,[18],inactive
same,outcome,BCL2L11 (gene 10018),inactive
